Compound activity from PubChem BioAssay.
Rows were chosen to be rich in hits. Some 1.6% of all compounds tested hit in one or more screens of this group.
p97 inhibitor = human p97 ATPase inhibition | inhibition, % at 8 µM | P55072 | actives 0.42% (n = 220,000) | recombinant p97 ATPase, Kinase-Glo ATP luminescence, 3 h; in the data active = inhibition above about 15%
S1P4 ag = activates the human S1P4 receptor; AID 1509; S1P4-expressing cell line, agonist reporter assay; O95977; actives 0.35% (n = 220,000); activation, % at 4.98 µM; in the data active = activation above about 11%
S1P3 antagonist = antagonists of human S1P3 receptor; CHO S1P3 NFAT-BLA reporter, FRET fluorescence, antagonist mode; inhibition, % at 4.98 µM; actives 0.27% (n = 170,000); AID 485;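 active = inhibition above the plate cutoff, the mean inhibition of test wells on that plate plus 3 SD, cut at about 28% in these data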;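 also: cells challenged with S1P at its EC80 of 0.8 µM; blue over green emission ratio from cleaved BLA substrate after 4 h stimulation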
Redox H2O2 prof = compounds producing H2O2 with reducing agent – biochemical, NIH compound library profiling, artefact control for MLSCN library redox annotation, primary screen | DTT-dependent redox cycling H2O2, phenol red/HRP absorbance; 100% = 100 µM peroxide control, 0% = buffer | activation, % at 10 µM | actives 0.03% (n = 200,000) | AID 878;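 active = activation of at least 50% relative to the plate's high and low controls in the primary single-dose screen; inactive = activation below 50%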;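 also: compound incubated with DTT at 0.8 mM final as the reducing agent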
Arbovirus anti = arbovirus infection inhibition. arbovirus infection cell-based antiviral screen. inhibition, % at 10 µM. actives 0.37% (n = 200,000). AID 1251; in the data active = inhibition above about 30%
S1P4 antagonist = blocks the human S1P4 receptor. O95977. S1P4-expressing cells, antagonist mode, reporter read-out. inhibition, % at 4.98 µM. actives 0.26% (n = 220,000); in the data active = inhibition above about 29%
S1P4 ag conf = human S1P4 agonism, confirmation; shares compounds with S1P4 ag; S1P4 agonist cell-based reporter assay; actives 7% (n = 740); activation, % at 4.98 µM; in the data active = activation above about 12%
S1P1 agonist = activates human S1P1, counter-screen for S1P4 agonists. S1P1 agonist cell-based assay, activation. activation, % at 4.98 µM. shares compounds with S1P4 ag. actives 4% (n = 740); in the data active = activation above about 21%
Target sequence (P21453 whole entry, looked up): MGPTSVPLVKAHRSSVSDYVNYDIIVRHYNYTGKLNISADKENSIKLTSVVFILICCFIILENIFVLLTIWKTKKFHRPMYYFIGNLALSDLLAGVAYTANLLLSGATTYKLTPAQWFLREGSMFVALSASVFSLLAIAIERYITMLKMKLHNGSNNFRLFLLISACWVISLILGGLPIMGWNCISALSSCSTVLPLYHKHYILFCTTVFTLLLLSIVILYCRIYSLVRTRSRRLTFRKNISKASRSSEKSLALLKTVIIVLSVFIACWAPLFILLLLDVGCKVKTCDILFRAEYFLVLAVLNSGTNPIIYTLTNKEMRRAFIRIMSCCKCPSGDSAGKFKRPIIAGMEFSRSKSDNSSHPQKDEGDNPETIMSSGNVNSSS
Numbers stand for hits; - = inactive; . = not tested or not shown.

SMILES	p97 inhibitor	S1P4 ag	S1P3 antagonist	Redox H2O2 prof	Arbovirus anti	S1P4 antagonist	S1P4 ag conf	S1P1 agonist
CCOC(=O)c1ccc2c(c1)C(=O)N(C1CCCCC1)C2=O	-	24.6	-	-	-	-	-	-
COc1ccc(OC)c(Nc2nc(NCc3ccco3)nc(N)c2[N+](=O)[O-])c1	-	-	-	.	.	-	.	.
CCc1ccc(C(C(=O)NC2CCCC2)N(C(=O)/C=C/C(=O)Nc2cc(C)on2)c2ccccc2C)cc1 (stereo unspecified)	-	-	-	-	-	-	.	.
O=C(CSc1nnc(CNC(=O)c2cccs2)o1)Nc1ccccc1	-	12	-	-	-	-	-	-
COCCNC(=O)Cn1c(=O)n(CCCCCC(=O)Nc2ccccc2)c(=O)c2sccc21	-	21	-	-	-	-	-	-
O=C(Nc1nc2ccccc2s1)c1cc(-c2ccco2)nc2ccccc12	-	-	-	-	-	-	.	.
CCOC(=O)c1cc2c(=O)n3ccccc3nc2n(CCOC)c1=NC(=O)c1ccncc1	-	18	.	-	-	-	-	-
Cc1ccc(NC(=O)c2ccc(OC(=O)CCN3C(=O)c4ccccc4C3=O)cc2)cc1	-	11.3	.	-	-	-	-	-
Cc1ccc(OCCn2cc(/C=C3\C(=O)NN(c4ccccc4)C3=O)c3ccccc32)cc1	-	14	-	-	-	-	-	-
Cc1cc(C)n(CCO)c(=O)n1	-	-	-	-	-	-	.	.
O=C(COc1ccccc1[N+](=O)[O-])N/N=C/c1cccs1	-	-	-	-	-	-	.	.
Cc1ccc2nc3c(cc(C#N)c(=O)n3CCN3CCOCC3)c(=O)n2c1	.	.	-	.	.	.	.	.
CCOC(=O)c1c(C)[nH]c(C2=NNC(=NC3CC3)SC2)c1C	-	-	-	-	-	-	.	.
COc1ccc(N=CC2=C(Nc3ccc(OC)cc3)c3c(C)nn(-c4ccccn4)c3CC2)cc1	-	-	.	-	.	-	.	.
O=C(Cn1c(Cc2ccccc2)nc2ccccc21)NCc1ccc2c(c1)OCO2	-	22	-	-	-	-	-	-
CCOC(=O)C1(Cc2ccc(Cl)cc2)CCN(C(=O)CCc2ccncc2)CC1	-	19	-	-	-	-	-	-
CC1C(C(=O)Nc2ccccc2)CCCC1(C)C(=O)O (stereo unspecified)	-	-	.	-	-	-	.	.
O=C(O)c1ccccc1N/C=C\[N+](=O)[O-]	-	-	-	-	-	-	.	.
Cc1ccccc1NC(=S)NC(NC(=O)c1ccccc1C)C(Cl)(Cl)Cl (stereo unspecified)	-	-	.	-	-	-	.	.
CC(C)CC(=O)NS(=O)(=O)c1ccc(NS(C)(=O)=O)cc1	-	16.6	-	-	-	-	-	-
O=S(=O)(c1ccccc1)c1ccc(C(F)(F)F)cn1	-	35	-	-	-	-	-	-
Cc1cc(C)c(S(=O)(=O)NCCc2ccccc2)c(C)c1	-	21	-	-	-	-	-	-
CCn1c(SCC(=O)Nc2ccccc2OC)nc(O)cc1=O	-	-	-	.	.	-	.	.
Cc1cccnc1NC(=O)NC(=O)c1ccc(C(C)(C)C)s1	-	-	-	.	.	-	.	.
Cc1cccc2sc(NNC(=O)C3COc4ccccc4O3)nc12 (stereo unspecified)	-	-	-	-	-	-	.	.
SMILES	p97 inhibitor	S1P4 ag	S1P3 antagonist	Redox H2O2 prof	Arbovirus anti	S1P4 antagonist	S1P4 ag conf	S1P1 agonist
Cc1cc(C)nc(N/N=C/c2ccc(N3CCOCC3)cc2)n1	-	175	-	-	-	-	21	-
COc1ccc(C2CC(c3ccc(Br)cc3)=NN2C(=O)c2cccnc2)cc1 (stereo unspecified)	-	12.2	-	-	-	-	-	-
CN(C)c1ccc(-n2cccc2/C=C/[N+](=O)[O-])cc1	-	-	-	-	-	-	.	.
CC(/C=N/N1CCN(c2ccccn2)CC1)=C\c1ccccc1	-	11	-	-	-	-	-	-
Cc1ccc(C(N)=S)c(C)c1	-	17	-	-	-	-	-	-
N#Cc1cc(Cl)c(N2CCOCC2)cc1C#N	-	-	.	-	-	-	.	.
CCn1cc(C(=O)NC(C)C23CC4CC(CC(C4)C2)C3)cn1 (stereo unspecified)	-	-	-	-	-	-	.	.
COc1ccccc1Nc1nc(Cl)nc(Nc2ccccc2OC)n1	-	-	-	-	-	-	.	.
CCOC(=O)c1cn(CC)c2cc(N3CCOCC3)c(F)cc2c1=O	-	14	-	-	-	-	-	-
COC(=O)c1nnn(-c2nc(N3CCOCC3)nc(N3CCOCC3)n2)c1C	-	-	-	-	-	-	.	.
CC1CC(NC(=O)CCn2c(=O)oc3ccccc32)CC(C)(C)C1 (stereo unspecified)	-	12.1	-	-	-	-	-	-
Cc1ccc(C2Nc3ccccc3-c3nc4ccccc4n32)o1 (stereo unspecified)	-	11.6	.	-	-	-	-	-
CCCN(Cc1nnc(-c2ccccc2Cl)o1)C(=O)c1cc([N+](=O)[O-])cc([N+](=O)[O-])c1	-	19	-	-	-	-	-	-
CCOc1ccc(C(=O)Oc2ccc(NC(C)=O)cc2)cc1	-	-	-	-	-	-	.	.
CC(C)c1ccc(NC(=O)C2CCCN(S(=O)(=O)c3cnc[nH]3)C2)cc1 (stereo unspecified)	-	-	-	-	-	-	.	.
COc1cc(C)nc(Nc2nc(C)c(C(C)=O)s2)n1	-	12.4	.	-	-	-	-	-
COc1ccccc1N=c1oc2cc(O)ccc2cc1C(N)=O	-	27	-	-	-	-	-	-
CCCCCOCC1CC(C/C(C)=N/NC(N)=S)C(=O)O1 (stereo unspecified)	-	-	-	-	-	-	.	.
CCOc1ccc(Oc2c(/C=N/NC(=O)COc3ccccc3OC)c(C)nn2-c2ccccc2)cc1	-	22	-	-	-	-	-	-
O=[N+]([O-])c1ccc(C(=Nc2cccc3ccccc23)N2CCOCC2)cc1	-	-	.	-	-	-	.	.
CS(=O)(=O)c1ccc(Sc2nc3ccccc3[nH]2)c([N+](=O)[O-])c1	-	-	.	-	-	-	.	.
O=C(Nc1ccc2oc(-c3ccncc3)nc2c1)c1ccc(F)cc1	-	20	-	-	-	-	-	-
Cc1ccc(N=Cc2nc(-c3ccc(C)cc3)oc2O)cc1	-	15	-	-	-	-	-	-
CC1CCCCN1C(=O)COc1ccccc1F (stereo unspecified)	-	13	-	-	-	-	-	-
O=S(=O)(c1ccc(N2CCC(c3ccc(Cl)cc3)=N2)cc1)N(CCO)CCO	-	21.5	.	-	-	-	21.1	68.8
COc1ccc(NS(=O)(=O)c2cccc(NC(=O)c3ccc(S(=O)(=O)N4CCCCCC4)cc3)c2)cc1	-	-	-	-	-	-	.	.
